Experimental data as given in PubChem BioAssay AID1159580 (chemical genetic matrix, 2015).
The campaign covered roughly 5,500 compounds. About 2,000 (36%) were called active. Another 18% or so got no clear call; they are omitted. The list shows a part of the results. Unmarked numbers belong to inactive results. No stated cut-off is given here; in the data, active means normalized growth mostly below about 0.91 (no sharp cut-off); inconclusive means no clear call, values can overlap the other calls; inactive means mostly above about 0.92.

Assay: chemical genetic growth profiling, strain panel (AID 1159580);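 further: tested at 20 µM; growth read once vehicle control cultures reached saturation at 30 °C; 1 = growth at the plate median or of vehicle wells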
Conditions: S. cerevisiae deletion strains, growth OD

**Q.** For COC(=O)c1cnn(-c2c(Cl)cccc2Cl)c1C=C(C#N)C#N, which normalized growth (locus YAR019C, strain CDC15, stronger effect = lower value) is on record?
**A.** Its normalized growth is 0.939.

**Q.** And the normalized growth (locus YBL105C, strain PKC1, stronger effect = lower value)?
**A.** The normalized growth was 0.957.

**Q.** What about the normalized growth (locus YBR135W, strain CKS1, stronger effect = lower value) of the same molecule?
**A.** Its normalized growth is 0.954.

**Q.** What about the normalized growth (locus YBR136W, strain MEC1, stronger effect = lower value) of the same molecule?
**A.** Its normalized growth is 0.952.

**Q.** What about the normalized growth (locus YBR160W, strain CDC28, stronger effect = lower value) of the same molecule?
**A.** The normalized growth was 0.955.

**Q.** And the normalized growth (locus YDL017W, strain CDC7, stronger effect = lower value)?
**A.** The normalized growth was 0.953.

**Q.** And the normalized growth (locus YDL028C, strain MPS1, stronger effect = lower value)?
**A.** The normalized growth was 0.946.

**Q.** What about the normalized growth (locus YDL101C, strain DUN1, stronger effect = lower value) of the same molecule?
**A.** Its normalized growth is 0.944.

**Q.** And the normalized growth (locus YDL108W, strain KIN28, stronger effect = lower value)?
**A.** The normalized growth was 0.961.

**Q.** What about the normalized growth (locus YDL132W, strain cdc53, stronger effect = lower value) of the same molecule?
**A.** The normalized growth was 0.942.

**Q.** What about the normalized growth (locus YDL214C, strain PRR2, stronger effect = lower value) of the same molecule?
**A.** The normalized growth was 0.966.

**Q.** And the normalized growth (locus YDR052C, strain DBF4, stronger effect = lower value)?
**A.** The normalized growth was 0.948.

**Q.** What about the normalized growth (locus YDR054C, strain cdc34, stronger effect = lower value) of the same molecule?
**A.** Its normalized growth is 0.943.

**Q.** And the normalized growth (locus YDR226W, strain ADK1, stronger effect = lower value)?
**A.** The normalized growth was 0.956.

**Q.** What about the normalized growth (locus YDR477W, strain SNF1, stronger effect = lower value) of the same molecule?
**A.** Its normalized growth is 0.972.

**Q.** And the normalized growth (locus YER123W, strain YCK3, stronger effect = lower value)?
**A.** Its normalized growth is 0.954.

**Q.** And the normalized growth (locus YER133W, strain GLC7, stronger effect = lower value)?
**A.** The normalized growth was 0.922.

**Q.** And the normalized growth (locus YFL009W, strain cdc4, stronger effect = lower value)?
**A.** The normalized growth was 0.936.

**Q.** What about the normalized growth (locus YFL029C, strain CAK1, stronger effect = lower value) of the same molecule?
**A.** The normalized growth was 0.954.

**Q.** What about the normalized growth (locus YFR003C, strain YPI1, stronger effect = lower value) of the same molecule?
**A.** The normalized growth was 0.95.

**Q.** And the normalized growth (locus YFR019W, strain FAB1, stronger effect = lower value)?
**A.** The normalized growth was 0.966.

**Q.** And the normalized growth (locus YFR028C, strain CDC14, stronger effect = lower value)?
**A.** The normalized growth was 0.949.

**Q.** And the normalized growth (locus YGR040W, strain KSS1, stronger effect = lower value)?
**A.** The normalized growth was 0.944.

**Q.** And the normalized growth (locus YGR052W, strain FMP48, stronger effect = lower value)?
**A.** Its normalized growth is 0.93.

**Q.** What about the normalized growth (locus YGR092W, strain DBF2, stronger effect = lower value) of the same molecule?
**A.** Its normalized growth is 0.912.

**Q.** What about the normalized growth (locus YHR079C, strain IRE1, stronger effect = lower value) of the same molecule?
**A.** Its normalized growth is 0.775.

**Q.** And the normalized growth (locus YHR082C, strain KSP1, stronger effect = lower value)?
**A.** Its normalized growth is 1.1.

**Q.** And the normalized growth (locus YHR205W, strain SCH9, stronger effect = lower value)?
**A.** The normalized growth was 1.

**Q.** What about the normalized growth (locus YIL147C, strain SLN1, stronger effect = lower value) of the same molecule?
**A.** Its normalized growth is 0.947.

**Q.** And the normalized growth (locus YJL095W, strain BCK1, stronger effect = lower value)?
**A.** Its normalized growth is 0.782.

**Q.** What about the normalized growth (locus YJL128C, strain PBS2, stronger effect = lower value) of the same molecule?
**A.** Its normalized growth is 0.969.

**Q.** And the normalized growth (locus YJL157C, strain FAR1, stronger effect = lower value)?
**A.** Its normalized growth is 0.962.

**Q.** What about the normalized growth (locus YJR016C, strain ILV3, stronger effect = lower value) of the same molecule?
**A.** The normalized growth was 0.955.

**Q.** What about the normalized growth (locus YJR066W, strain TOR1 (second series), stronger effect = lower value) of the same molecule?
**A.** The normalized growth was 0.964.

**Q.** What about the normalized growth (locus YJR066W, strain TOR1, stronger effect = lower value) of the same molecule?
**A.** Its normalized growth is 1.08.

**Q.** What about the normalized growth (locus YKL048C, strain ELM1, stronger effect = lower value) of the same molecule?
**A.** The normalized growth was 0.922.

**Q.** And the normalized growth (locus YKL067W, strain YNK1, stronger effect = lower value)?
**A.** Its normalized growth is 0.955.

**Q.** What about the normalized growth (locus YKL101W, strain HSL1, stronger effect = lower value) of the same molecule?
**A.** Its normalized growth is 0.958.

**Q.** And the normalized growth (locus YKL193C, strain SDS22, stronger effect = lower value)?
**A.** The normalized growth was 0.949.

**Q.** And the normalized growth (locus YKL203C, strain TOR2, stronger effect = lower value)?
**A.** The normalized growth was 1.03.

**Q.** And the normalized growth (locus YLR113W, strain HOG1, stronger effect = lower value)?
**A.** The normalized growth was 0.748 (active).

**Q.** And the normalized growth (locus YLR133W, strain CKI1, stronger effect = lower value)?
**A.** Its normalized growth is 0.968.

**Q.** What about the normalized growth (locus YLR403W, strain SFP1, stronger effect = lower value) of the same molecule?
**A.** The normalized growth was 0.975.

**Q.** And the normalized growth (locus YML070W, strain DAK1, stronger effect = lower value)?
**A.** The normalized growth was 0.961.

**Q.** What about the normalized growth (locus YMR001C, strain CDC5, stronger effect = lower value) of the same molecule?
**A.** Its normalized growth is 0.953.

**Q.** And the normalized growth (locus YMR205C, strain PFK2 (second series), stronger effect = lower value)?
**A.** The normalized growth was 0.975.

**Q.** And the normalized growth (locus YMR277W, strain FCP1, stronger effect = lower value)?
**A.** The normalized growth was 0.949.

**Q.** What about the normalized growth (locus YNL006W, strain LST8, stronger effect = lower value) of the same molecule?
**A.** The normalized growth was 0.955.

**Q.** And the normalized growth (locus YNL020C, strain ARK1, stronger effect = lower value)?
**A.** Its normalized growth is 0.969.

**Q.** And the normalized growth (locus YNL161W, strain CBK1, stronger effect = lower value)?
**A.** The normalized growth was 0.94.

**Q.** What about the normalized growth (locus YNL183C, strain NPR1, stronger effect = lower value) of the same molecule?
**A.** Its normalized growth is 0.863.

**Q.** And the normalized growth (locus YNL207W, strain RIO2, stronger effect = lower value)?
**A.** Its normalized growth is 0.95.

**Q.** And the normalized growth (locus YNL222W, strain SSU72, stronger effect = lower value)?
**A.** The normalized growth was 0.966.

**Q.** And the normalized growth (locus YNL307C, strain MCK1 (second series), stronger effect = lower value)?
**A.** The normalized growth was 0.986.

**Q.** What about the normalized growth (locus YOL078W, strain AVO1, stronger effect = lower value) of the same molecule?
**A.** The normalized growth was 0.946.

**Q.** What about the normalized growth (locus YOL136C, strain PFK27, stronger effect = lower value) of the same molecule?
**A.** Its normalized growth is 0.969.

**Q.** What about the normalized growth (locus YOR061W, strain CKA2, stronger effect = lower value) of the same molecule?
**A.** The normalized growth was 0.95.

**Q.** And the normalized growth (locus YOR119C, strain RIO1, stronger effect = lower value)?
**A.** Its normalized growth is 0.961.

**Q.** What about the normalized growth (locus YOR231W, strain MKK1, stronger effect = lower value) of the same molecule?
**A.** Its normalized growth is 0.797.

**Q.** What about the normalized growth (locus YOR329C, strain SCD5, stronger effect = lower value) of the same molecule?
**A.** The normalized growth was 0.947.

**Q.** And the normalized growth (locus YPL031C, strain PHO85, stronger effect = lower value)?
**A.** The normalized growth was 0.948.

**Q.** What about the normalized growth (locus YPL153C, strain RAD53, stronger effect = lower value) of the same molecule?
**A.** The normalized growth was 0.938.

**Q.** What about the normalized growth (locus YPL204W, strain HRR25, stronger effect = lower value) of the same molecule?
**A.** The normalized growth was 0.956.

**Q.** And the normalized growth (locus YPL209C, strain IPL1, stronger effect = lower value)?
**A.** The normalized growth was 0.954.

**Q.** And the normalized growth (locus YPL256C, strain CLN2, stronger effect = lower value)?
**A.** The normalized growth was 0.781 (active).

**Q.** And the normalized growth (locus YPR025C, strain CCL1, stronger effect = lower value)?
**A.** Its normalized growth is 0.942.

**Q.** What about the normalized growth (locus YPR106W, strain ISR1, stronger effect = lower value) of the same molecule?
**A.** The normalized growth was 0.942.

**Q.** What about the normalized growth (locus YPR111W, strain DBF20, stronger effect = lower value) of the same molecule?
**A.** The normalized growth was 0.953.

**Q.** What about the normalized growth (strain NNK1, stronger effect = lower value) of the same molecule?
**A.** The normalized growth was 0.969.

**Q.** And the normalized growth (strain TSCII, stronger effect = lower value)?
**A.** The normalized growth was 0.943.
